IL1B secr inh: blocks inflammasome-driven IL-1 beta release | THP-1 LPS/ATP IL-1B secretion, AlphaLISA, 16 h; stronger effect = lower value | activity change, % at 57.5 µM | actives 4.7% (n = 360,000) | AID 743279; in the data active means activity change below about -50%; inconclusive means mostly about -30% to -49%
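Secreted IL-1B measured by AlphaLISA bead assay after 16 h compound exposure of THP-1 cells; compounds (final up to 57.5 uM) added 1 h before LPS (250 ng/mL) and ATP (1.25 mM) stimulation; lower signal means less secretion.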
DT40 TDP1 no CPT: qHTS for Inhibitors of human tyrosyl-DNA phosphodiesterase 1 (TDP1): qHTS in cells in absence of CPT; Potency, µM (top dose mostly 46.2 µM), most hits filed as inhibitors; actives 15% (n = 420,000); AID 686978, 2013; DT40 Tdp1-/- hTDP1 cells, no CPT, ATP luminescence, 48 h; further: nearly all actives have a fitted effect of over 55% in size
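No-CPT arm: Tdp1-/-;hTDP1 DT40 cells (400/well) plus compounds, incubated ≥48 hr at 37 °C. Readout CellTiter-Glo luminescence.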
TGFb SMAD3 inh: inhibitors of TGF-b signaling; HepG2 CAGA-GFP TGF-b/SMAD3 reporter, GFP fluorescence, 18 h; TGF-beta stimulated, 500 pg/mL final; Potency, µM (doses to about 46.1 µM), most hits filed as inhibitors; actives 1.2% (n = 410,000); further: nearly all actives have a fitted effect of over 65% in size
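TGF-beta reporter screen: HEPG2 CAGA-GFP, 1% FBS, 500 pg/mL TGF-beta final, 18 h; per-cell GFP summed per well; curves fitted and categorized by class.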
HepG2 tox: counter-screen for TGF-b inhibitors: cytotoxicity in HepG2 cells; HepG2 CAGA-GFP viability, ATP luminescence, 18 h; Potency, µM (top dose mostly 46.1 µM), actives largely listed as cytotoxic; actives 0.76% (n = 410,000); AID 588856
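CellTiter-Glo luminescence gave cytotoxicity after 18 hours at 37 degrees C. The cells were HepG2 CAGA-GFP in 1% FBS DMEM, stimulated with 500 pg/mL TGF-beta after compound addition. %Activity was normalised to no-cell wells (complete cell-killing) and DMSO (no toxicity), and curves were fitted and classified.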
DT40 TDP1 CPT: DT40-hTDP1 cell growth loss with CPT; chicken DT40 Tdp1-/-;hTDP1 cells + 20 nM CPT, ATP luminescence, 48 h; Potency, µM (doses to about 46.2 µM), most hits filed as inhibitors; actives 12% (n = 420,000); further: nearly all actives have a fitted effect of over 55% in size
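Chicken DT40 Tdp1-/- cells complemented with human TDP1, 400 cells/well, exposed to compounds plus 20 nM camptothecin for at least 48 h at 37 C; viability read as ATP content by CellTiter-Glo luminescence.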
S-ASM inh: inhibitors of human secretory acid sphingomyelinase; P17405; placental ASM, HMU-PC fluorogenic substrate, 60 min; Potency, µM (series often up to 57.5 µM), actives largely listed as inhibitors; actives 0.006% (n = 340,000); AID 504937
Target sequence (P17405 47-631 limits assumed): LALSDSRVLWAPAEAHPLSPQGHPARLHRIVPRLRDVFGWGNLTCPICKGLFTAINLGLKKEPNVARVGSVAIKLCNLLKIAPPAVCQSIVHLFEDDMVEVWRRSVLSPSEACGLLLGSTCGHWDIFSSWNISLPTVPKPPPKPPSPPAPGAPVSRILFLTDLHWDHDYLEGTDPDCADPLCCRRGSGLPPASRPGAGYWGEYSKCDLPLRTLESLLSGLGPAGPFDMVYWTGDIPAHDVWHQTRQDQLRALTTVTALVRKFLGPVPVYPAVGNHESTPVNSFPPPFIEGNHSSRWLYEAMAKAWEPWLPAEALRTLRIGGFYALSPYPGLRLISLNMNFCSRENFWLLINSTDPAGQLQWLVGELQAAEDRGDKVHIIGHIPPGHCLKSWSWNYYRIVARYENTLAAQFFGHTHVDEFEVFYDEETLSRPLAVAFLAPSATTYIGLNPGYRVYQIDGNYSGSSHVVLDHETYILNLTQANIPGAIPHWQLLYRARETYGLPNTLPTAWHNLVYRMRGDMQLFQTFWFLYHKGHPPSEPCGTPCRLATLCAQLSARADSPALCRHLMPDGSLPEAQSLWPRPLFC
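Steps: dispense placental human ASM, pin compound, wait 10 min at room temperature, add HMU-PC0 substrate at 9 uM final, incubate 60 min at 37 °C, add stop solution raising pH to 10, read fluorescence.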
Numbers stand for hits; 0 = inactive; ? = inconclusive; - = no result given; ! = repeats disagree. Hits are enriched below; roughly 19% of the tested compounds scored in any of these assays. Unless noted, the call rests on the fitted dose curve; in most records, active means well fitted curve in the direction sought with a large enough effect; inconclusive means small, poorly fitted or top-dose-only effect, or another doubt; inactive means no such curve, though single readings can be large; an effect the other way counts as inactive or inconclusive.

SMILES	IL1B secr inh	DT40 TDP1 no CPT	TGFb SMAD3 inh	HepG2 tox	DT40 TDP1 CPT	S-ASM inh
COC(=O)Cn1c(=O)c2c(nc(Br)n2Cc2ccccc2Cl)n(C)c1=O	0	?	0	0	?	0
Cc1nn(-c2ccc(F)cc2)c(-n2cccc2)c1C(=O)N1CCN(c2ccccc2F)CC1	-	-	0	0	-	-
O=C(NCCc1cccc(Cl)c1)c1ccc(Cl)c([N+](=O)[O-])c1	-97.7	20.6µM	0	0	?	0
CSc1ccc(C2c3c(-c4ccccc4O)n[nH]c3C(=O)N2Cc2ccncc2)cc1 (stereo unspecified)	-	18.4µM	?	0	23.1µM	-
Cc1ccc(NC(=O)CNCc2ccc(Cl)cc2Cl)cc1S(=O)(=O)N(C)C	0	18.4µM	0	0	?	0
C=CCNC(=O)/C(C#N)=C/c1ccccc1[N+](=O)[O-]	-62	?	0	0	0	0
O=C(NCC(O)c1nc2ccccc2[nH]1)c1cc([N+](=O)[O-])ccc1F (stereo unspecified)	-86.6	?	0	0	?	-
O=C(CCC1N=C2c3ccccc3N=C(SCc3ccc(F)cc3)N2C1=O)NC1CCCCC1 (stereo unspecified)	-	10µM	0	0	21µM	-
CCOC(=O)c1c(-c2ccco2)csc1N	0	0	0	0	0	0
C[n+]1ccc(/C=C/c2ccc3c(c2)OCO3)c2ccccc21	-	0	0	0	0	-
CC(O)(P(=O)(O)O)P(=O)(O)O	0	0	0	0	0	14µM
Cc1nc(SCC(=O)NC2CCCC2)c2oc3ccccc3c2n1	0	?	0	0	?	-
CCS(=O)c1ccccc1C(=O)OCC(=O)Nc1ccc2ccccc2c1 (stereo unspecified)	0	?	0	0	0	0
Cc1ccc(NC(=O)c2c(C(F)(F)F)nn(C)c2SCc2cccc(C(F)(F)F)c2)cc1C	0	4.1µM	0	0	7.3µM	0
CCCCCCN1C(=O)CC(NC(=O)OCC2c3ccccc3-c3ccccc32)C/C=C\C1C(C)C (stereo unspecified)	0	15µM	?	0	23µM	0
CC(OC(=O)Cc1c[nH]c2ccccc12)C(=O)c1ccccc1 (stereo unspecified)	0	0	0	0	0	0
CC(C)(C)NC(=O)CN1CCCN(C(=O)c2cccc(S(=O)(=O)N3CCc4ccccc43)c2)CC1	0	?	0	0	?	0
COc1ccc(OC)c(C(=O)CN2CCN(S(=O)(=O)c3ccc(Br)cc3)CC2)c1	0	0	0	0	0	0
Cc1ccc(-c2csc(NC(=O)COc3ccc(N(C)S(=O)(=O)c4ccc(C)cc4)cc3)n2)cc1	0	18µM	?	0	15µM	0
CC(=O)Oc1cccc2c1C(=O)C1CC=CC(OC(C)=O)C1C2=O (stereo unspecified)	0	23µM	0	0	?	0
CCOC(=O)C1=CCN(S(=O)(=O)c2ccc(C)cc2)C1c1ccccc1 (stereo unspecified)	0	?	0	0	?	-
CCOc1ccc(-c2nnc(SCC(=O)Nc3cc(C)on3)o2)cc1	0	?	0	0	8.2µM	0
Cc1cc(C(=O)OC(C)C(=O)N2CCc3ccccc32)ccc1[N+](=O)[O-] (stereo unspecified)	0	?	0	0	?	0
Cc1ccc(C(=O)N/C(=C\c2ccc(-c3ccc([N+](=O)[O-])cc3)o2)C(=O)NC2CCS(=O)(=O)C2)cc1 (stereo unspecified)	0	?	0	0	21µM	0
CCCCN(C(=O)c1ccc(-c2ccc([N+](=O)[O-])cc2)o1)c1c(N)n(CCCC)c(=O)[nH]c1=O	0	16.4µM	?	0	?	0
SMILES	IL1B secr inh	DT40 TDP1 no CPT	TGFb SMAD3 inh	HepG2 tox	DT40 TDP1 CPT	S-ASM inh
Cc1cccc(N2CCCn3c2nc2c3c(=O)[nH]c(=O)n2C)c1	0	0	0	0	0	0
CCCCC(=O)Nc1ccc(OCc2cc(=O)n3c(C)csc3n2)cc1	-	?	0	0	?	-
Cc1c(C(=O)NCCN2CCOCC2)oc2ccccc12	0	0	0	0	0	0
CCOc1ccc(/C=C2\SC(N3CCCCC3)=NC2=O)cc1	0	2.9µM	0	0	6.5µM	0
COc1ccc(C)cc1NC(=O)CN1CCN(c2ccc(F)cc2)CC1	0	23.1µM	0	0	20.6µM	0
Cc1cc(N(C)C)cc(C)c1/C=C/c1cc[n+](C)c2ccccc12	-	0.56µM	8.9µM	0	0.56µM	-
CCOc1ccc(C(=O)NCc2nc3cccnc3n2Cc2cccc(OC)c2)cc1	-	0	0	0	0	-
COc1ccccc1Nc1nc(NCCCN(C)C)nc(N)c1[N+](=O)[O-]	-63	?	0	0	0	0
CCCCCCCCN1C(=O)[C@H](CC(=O)NCC23CC4CC(CC(C4)C2)C3)C[C@@]2(C(=O)OCC)CCCC=C12	0	18µM	-	-	?	-
CCc1cc(-c2nnn(CCC3COCCO3)c2CC)ccc1-c1cn(CCc2c[nH]c3ccccc23)nn1 (stereo unspecified)	0	12µM	0	0	16µM	-
COc1ccc(C(=O)C2CCCN(Cc3cccn3-c3nccs3)C2)cc1OC (stereo unspecified)	0	13µM	?	0	18.4µM	0
CSc1ncccc1C(=O)Nc1cccc(S(=O)(=O)N2CCCCCC2)c1	0	29µM	?	0	?	0
Cc1no[n+]([O-])c1COc1cccc(/C=C2\N=C(c3ccccc3)OC2=O)c1	0	0	0	0	0	0
COc1ccc(C2CC(=O)N(CC(=O)Nc3cc(C)ccc3C)c3ccccc3S2)cc1 (stereo unspecified)	-	-	0	0	-	-
CC1(c2ccc(OC(F)F)cc2)NC(=O)N(CC(=O)Nc2ccc(Cl)cc2F)C1=O (stereo unspecified)	0	?	0	0	?	0
